# Results reported in the supplement of paper PMC8728848.
# This excerpt belongs to a sample that is enriched for the strongest signals.
# How the values were obtained:
# Assay in all cases: glycan array binding signal (z-score within array); higher = stronger binding
# Conditions in all cases: glycan notation: IUPAC condensed, linker removed
# [1] = molecular target: Gal(b1-4)GlcNAc(b1-3)Gal(b1-4)GlcNAc(b1-3)Gal(b1-4)GlcNAc(b1-3)Gal(b1-4)GlcNAc(b1-2)[Gal(b1-4)GlcNAc(b1-3)Gal(b1-4)GlcNAc(b1-3)Gal(b1-4)GlcNAc(b1-3)Gal(b1-4)GlcNAc(b1-6)]Man(a1-6)[Gal(b1-4)GlcNAc(b1-3)Gal(b1-4)GlcNAc(b1-3)Gal(b1-4)GlcNAc(b1-3)Gal(b1-4)GlcNAc(b1-2)Man(a1-3)]Man(b1-4)GlcNAc(b1-4)[Fuc(a1-6)]GlcNAc
# In short: (§1)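 Columns mapping to the same glycan were averaged after glycan names were converted to IUPAC-condensed notation. The data come from 3228 arrays in the Consortium for Functional Glycomics database, limited to those with an available protein sequence. Binding is reported as a within-array Z-score averaged across arrays of one protein sequence and across linkers.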
# [2] = molecular target: Gal(b1-4)GlcNAc(b1-3)Gal(b1-4)GlcNAc(b1-3)Gal(b1-4)GlcNAc(b1-3)Gal(b1-4)GlcNAc(b1-3)Gal(b1-4)GlcNAc(b1-2)[Gal(b1-4)GlcNAc(b1-3)Gal(b1-4)GlcNAc(b1-3)Gal(b1-4)GlcNAc(b1-3)Gal(b1-4)GlcNAc(b1-3)Gal(b1-4)GlcNAc(b1-6)]Man(a1-6)[Gal(b1-4)GlcNAc(b1-3)Gal(b1-4)GlcNAc(b1-3)Gal(b1-4)GlcNAc(b1-3)Gal(b1-4)GlcNAc(b1-3)Gal(b1-4)GlcNAc(b1-2)Man(a1-3)]Man(b1-4)GlcNAc(b1-4)[Fuc(a1-6)]GlcNAc
# In short: as §1
# [3] = molecular target: Gal3S(b1-3)[Fuc(a1-4)]GlcNAc
# In short: as §1
# Gal3S(b1-4)Glc = molecular target: Gal3S(b1-4)Glc
# In short: as §1
# [4] = molecular target: Gal3S(b1-4)[Fuc(a1-3)]GlcNAc6S
# In short: as §1
# Gal6S(b1-4)Glc = molecular target: Gal6S(b1-4)Glc
# In short: as §1
# GalNAc(a1-3)GalNAc = molecular target: GalNAc(a1-3)GalNAc
# In short: as §1
# Glc(a1-4)Glc = molecular target: Glc(a1-4)Glc
# In short: as §1
# [5] = molecular target: GlcNAc(b1-2)Man(a1-3)[GlcNAc(b1-2)Man(a1-6)]Man(b1-4)GlcNAc(b1-4)GlcNAc
# In short: as §1
# [6] = molecular target: GlcNAc(b1-3)Gal(b1-3)GalNAc
# In short: as §1
# [7] = molecular target: GlcNAc(b1-3)Gal(b1-4)GlcNAc(b1-3)Gal(b1-4)GlcNAc(b1-3)Gal(b1-4)GlcNAc(b1-3)Gal(b1-4)GlcNAc(b1-2)Man(a1-3)[GlcNAc(b1-3)Gal(b1-4)GlcNAc(b1-3)Gal(b1-4)GlcNAc(b1-3)Gal(b1-4)GlcNAc(b1-3)Gal(b1-4)GlcNAc(b1-2)Man(a1-6)]Man(b1-4)GlcNAc(b1-4)[Fuc(a1-6)]GlcNAc
# In short: as §1
# [8] = molecular target: GlcNAc(b1-4)GlcNAc(b1-4)GlcNAc
# In short: as §1
# [9] = molecular target: Man(a1-2)Man(a1-3)[Man(a1-6)]Man(a1-6)[Man(a1-2)Man(a1-3)]Man(b1-4)GlcNAc(b1-4)GlcNAc
# In short: as §1
# [10] = molecular target: Man(a1-3)[Man(a1-6)]Man(a1-6)[Man(a1-3)]Man
# In short: as §1
# [11] = molecular target: Neu5Ac(a2-3)Gal(b1-4)GlcNAc(b1-3)Gal(b1-4)GlcNAc(b1-6)[Gal(b1-3)]GalNAc
# In short: as §1
# [12] = molecular target: Neu5Ac(a2-3)Gal(b1-4)[Fuc(a1-3)]GlcNAc
# In short: as §1
# [13] = molecular target: Neu5Ac(a2-3)Gal(b1-4)[Fuc(a1-3)]GlcNAc(b1-6)[Neu5Ac(a2-3)Gal(b1-3)]GalNAc
# In short: as §1
# [14] = molecular target: Neu5Ac(a2-6)Gal(b1-4)GlcNAc
# In short: as §1
# [15] = molecular target: Neu5Ac(a2-6)Gal(b1-4)GlcNAc(b1-2)Man(a1-3)[Neu5Ac(a2-6)Gal(b1-4)GlcNAc(b1-2)Man(a1-6)]Man(b1-4)GlcNAc(b1-4)[Fuc(a1-6)]GlcNAc
# In short: as §1
# [16] = molecular target: Neu5Ac(a2-6)Gal(b1-4)GlcNAc(b1-2)Man(a1-6)[Gal(b1-4)GlcNAc(b1-2)Man(a1-3)]Man(b1-4)GlcNAc(b1-4)GlcNAc
# In short: as §1
# [17] = molecular target: Neu5Ac(a2-6)Gal(b1-4)GlcNAc(b1-3)Gal(b1-4)GlcNAc
# In short: as §1
# [18] = molecular target: Neu5Ac(a2-6)GalNAc(b1-4)GlcNAc
# In short: as §1
# [19] = molecular target: Neu5Ac(a2-6)GlcNAc(b1-4)GlcNAc
# In short: as §1
# [20] = molecular target: Neu5Ac(a2-8)Neu5Ac(a2-8)Neu5Ac(a2-3)[GalNAc(b1-4)]Gal(b1-4)Glc
# In short: as §1
# [21] = molecular target: Neu5Ac(b2-6)Gal(b1-4)GlcNAc
# In short: as §1
# [22] = molecular target: Neu5Ac9Ac(a2-3)Gal(b1-3)GlcNAc
# In short: as §1
# [23] = molecular target: Neu5Ac9Ac(a2-3)Gal(b1-4)GlcNAc
# In short: as §1
# [24] = molecular target: Neu5Gc(a2-3)Gal(b1-3)[Fuc(a1-4)]GlcNAc
# In short: as §1
# Neu5Gc(a2-6)GalNAc = molecular target: Neu5Gc(a2-6)GalNAc
# In short: as §1
binder,measurement,setting,value
rMpL (Macrolepiota procera) (protein) MSTQVSSGRTYKITNVIAGTVIDLSGEDNKSIIGYPYHSGKNQQWTFNWTGKAWTLRSASSGSYLGIEGTPAGGTRLVAVNDPFEWHIWRDEANENAFRIFVPFTNYNLDLSGYGDTTPGTPVQLWWTWEGLHQTWTIDRP,glycan array binding signal (z-score),[1],4.7
same,glycan array binding signal (z-score),[2],4.6
same,glycan array binding signal (z-score),[3],-0.271
same,glycan array binding signal (z-score),Gal3S(b1-4)Glc,-0.325
same,glycan array binding signal (z-score),[4],-0.333
same,glycan array binding signal (z-score),Gal6S(b1-4)Glc,-0.233
same,glycan array binding signal (z-score),GalNAc(a1-3)GalNAc,-0.265
same,glycan array binding signal (z-score),Glc(a1-4)Glc,-0.289
same,glycan array binding signal (z-score),[5],-0.322
same,glycan array binding signal (z-score),[6],-0.302
same,glycan array binding signal (z-score),[7],-0.17
same,glycan array binding signal (z-score),[8],-0.382
same,glycan array binding signal (z-score),[9],-0.35
same,glycan array binding signal (z-score),[10],-0.268
same,glycan array binding signal (z-score),[11],-0.198
same,glycan array binding signal (z-score),[12],-0.32
same,glycan array binding signal (z-score),[13],-0.185
same,glycan array binding signal (z-score),[14],-0.358
same,glycan array binding signal (z-score),[15],-0.168
same,glycan array binding signal (z-score),[16],0.028
same,glycan array binding signal (z-score),[17],-0.363
same,glycan array binding signal (z-score),[18],-0.425
same,glycan array binding signal (z-score),[19],-0.364
same,glycan array binding signal (z-score),[20],-0.174
same,glycan array binding signal (z-score),[21],-0.33
same,glycan array binding signal (z-score),[22],-0.374
same,glycan array binding signal (z-score),[23],0.277
same,glycan array binding signal (z-score),[24],-0.335
same,glycan array binding signal (z-score),Neu5Gc(a2-6)GalNAc,-0.358
